ssDAF-12 act = activators of S. stercoralis DAF-12 nuclear receptor | HEK293 ssDAF-12/GRIP1 lit1-tk-luc reporter, luminescence; % of 3 µM dafachronic acid response | activation, % at 6.8 µM | actives 1% (n = 370,000);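 active = activation above the mean over all tested compounds plus 3 SD, cut at about 0.9% in these data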
AHR act = activates the human aryl hydrocarbon receptor | P35869 | AHR-responsive luciferase reporter cells, luminescence | activation, % at 5 µM | actives 2.5% (n = 320,000) | AID 2796; in the data active = activation above about 47%
DAX1 inh-1 = inhibitors of human orphan nuclear receptor DAX1 (NR0B1); P51843; HEK293 Gal4-DAX1 luciferase reporter, luminescence; inhibition, % at 6.75 µM; actives 0.99% (n = 340,000); AID 504766;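 active = inhibition above the mean over all tested compounds plus 3 SD, cut at about 4.2% in these data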;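 note: inhibition shows as a rise in luminescence from relieved DAX1 repression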
Target sequence (P51843 207-470 limits assumed): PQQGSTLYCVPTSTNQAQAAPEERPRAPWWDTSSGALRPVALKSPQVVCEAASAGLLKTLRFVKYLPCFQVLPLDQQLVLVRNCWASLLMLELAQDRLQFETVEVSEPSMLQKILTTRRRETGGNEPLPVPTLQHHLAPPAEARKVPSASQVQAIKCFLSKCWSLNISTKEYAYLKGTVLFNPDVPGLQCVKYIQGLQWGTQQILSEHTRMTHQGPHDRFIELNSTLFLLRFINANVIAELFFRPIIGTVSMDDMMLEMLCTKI
hgDAF-12 ag = agonists of H. glycines DAF-12 nuclear receptor; activation, % at 6.8 µM; actives 1.8% (n = 370,000); HEK293 GAL4-hgDAF12 UAS-luciferase reporter, agonist luminescence; normalized to butyrate control;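 active = activation above a cutoff set at the mean of all screened compounds plus 3 SD, cut at about 10% in these data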
hcDAF12 agonist = activators of H. contortus DAF-12 nuclear receptor. HEK293 hcDAF-12 lit1-tk-luc reporter, luminescence; 0% DMSO, 100% Δ7-dafachronic acid. activation, % at 6.8 µM. actives 1.4% (n = 370,000);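 active = activation above the mean of all tested compounds plus 3 SD, cut at about 5.5% in these data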
DAX1 inh-2 = inhibitors of DAX1 repression of SF-1 activated StAR promoter | HEK293T StAR-luciferase reporter, SF-1/DAX-1 repression relief | inhibition, % at 6.8 µM | actives 1.1% (n = 370,000);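 active = inhibition above the mean over all tested compounds plus 3 SD, cut at about 3.6% in these data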;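 note: higher inhibition means more luminescence from relief of DAX-1 repression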
hgDAF12 conf = confirmation of H. glycines DAF-12 agonists; shares compounds with hgDAF-12 ag; HEK293 GAL4-hgDAF12 luciferase reporter, agonist mode; percent of butyrate response; activation, % at 6.8 µM; actives 80% (n = 3,300);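 active = mean activation over triplicate wells above the hit cutoff derived from the earlier primary screen, cut at about 11% in these data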
LXR ag 2 = counter-screen for DAF-12 agonists: agonists of human LXR-beta. shares compounds with hgDAF-12 ag. HEK293 Gal4-LXR luciferase reporter, 24 h. activation, % at 6.8 µM. 3,300 tested, under 10 active. AID 743051;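 active = mean activation of the triplicate above a set limit carried over from the primary screen, none filed active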
Target sequence (P55055 whole entry, looked up, the tested form may be a part): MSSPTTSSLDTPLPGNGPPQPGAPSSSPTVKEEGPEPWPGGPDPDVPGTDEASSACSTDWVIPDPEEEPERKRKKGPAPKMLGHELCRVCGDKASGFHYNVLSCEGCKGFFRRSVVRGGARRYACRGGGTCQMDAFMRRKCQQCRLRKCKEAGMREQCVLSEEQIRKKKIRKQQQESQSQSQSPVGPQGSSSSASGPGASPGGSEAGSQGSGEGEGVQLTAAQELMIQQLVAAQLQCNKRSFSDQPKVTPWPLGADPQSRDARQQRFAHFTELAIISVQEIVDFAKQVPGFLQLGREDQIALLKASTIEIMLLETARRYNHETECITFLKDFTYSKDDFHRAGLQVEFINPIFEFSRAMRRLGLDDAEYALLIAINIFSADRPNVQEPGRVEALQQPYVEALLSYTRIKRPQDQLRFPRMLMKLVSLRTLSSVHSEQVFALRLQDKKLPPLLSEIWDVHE
Of the large screens only hits and unclear results are named; the others gave an inactive call (follow-up assays come after a bar, where shown). This is a sample that favours compounds with a hit; in the whole collection about 5.7% have one here.

Cc1nc2ccccc2nc(C)c1=NOCc1cccc(F)c1	hgDAF-12 ag 14.2 | hgDAF12 conf inactive | LXR ag 2 inactive
CCCCOCCCNC(=O)C[C@H]1C[C@@]2(C(=O)OC)C(=C[C@H](C(C)C)O[C@@H]2C2CC2)N(Cc2ccccc2)C1=O	none (no result: AHR act, DAX1 inh-1)
O=C(Nc1cc(-c2ccccc2)[nH]n1)c1ccccc1	hgDAF-12 ag 14 | hgDAF12 conf 16 | LXR ag 2 inactive
Cc1cccc(-c2nnc(-c3ccccc3)o2)c1	hgDAF-12 ag 13.4 | hgDAF12 conf 15.8 | LXR ag 2 inactive
O=C(COc1ccc(Br)cc1Cl)NC(=S)N1CCc2ccccc21	ssDAF-12 act 1.0, hgDAF-12 ag 13, hcDAF12 agonist 6.2 | hgDAF12 conf inactive | LXR ag 2 inactive
Cc1ccc(-n2c(SCC(=O)Nc3ccc(S(=O)(=O)Nc4cc(C)nc(C)n4)cc3)nnc2-c2ccncc2)cc1	none (no result: AHR act, DAX1 inh-1)
O=C(Nc1ccccc1)O/N=C(\c1ccccc1)c1ccccn1	hgDAF-12 ag 16 | hgDAF12 conf inactive | LXR ag 2 inactive
COc1ccc(NC(=O)Nc2cccc(C)n2)c(OC)c1	none
Cc1ccccc1C(=O)NC(CC(C)C)C(=O)OCc1cc(=O)n2cc(Br)ccc2n1 (stereo not drawn)	hgDAF-12 ag 13.6 | hgDAF12 conf 10.9 | LXR ag 2 inactive
O=C(Nc1ccccc1Cl)c1cc(C2CCCN(C(=O)c3cccs3)C2)on1 (stereo not drawn)	none (no result: AHR act, DAX1 inh-1)
O=C(Nc1ccc2sccc2c1)c1cccc(N2C(=O)CCC2=O)c1	hgDAF-12 ag 16.9, DAX1 inh-2 4.2 | hgDAF12 conf 12.8 | LXR ag 2 inactive
CC1=Nc2ccccc2/C1=C/c1sc(=O)n(CC(=O)N2CCCC2)c1O	none
Cc1[nH]c2ccccc2c1/C=N/NC(=O)c1cccs1	ssDAF-12 act 0.9, AHR act 74, DAX1 inh-1 7.9, hgDAF-12 ag 14, hcDAF12 agonist 6.1 | hgDAF12 conf inactive | LXR ag 2 inactive
CCOCCCNC(=O)CNC(=S)N(Cc1ccccc1F)C1CCCCC1	none
COc1cc(/C=C/c2ccc3cccc(O)c3n2)cc(Cl)c1OC	hgDAF-12 ag 14 | hgDAF12 conf 17 | LXR ag 2 inactive
Cc1cc(Cl)cc(Cl)c1CNc1c([N+](=O)[O-])c(=O)oc2ccccc12	none
Nn1c(SCC(=O)Nc2nccs2)nnc1C1CC1	none
CSc1ccccc1NC(=O)CN(C)Cc1ccc(Br)cc1	none
COc1cccc(C(=O)N[C@H](C(=O)N2CCC[C@H]2C(=O)NC2CCCC2)C2CCCCC2)c1	none (no result: AHR act, DAX1 inh-1)
CCCOc1cccc(C(=O)Nc2ccc3c(c2)OCCO3)c1	hgDAF-12 ag 18.6, hcDAF12 agonist 6.3 | hgDAF12 conf 20.4 | LXR ag 2 inactive
COc1cccc(/C=N/NC(=S)Nc2cccc(C(=O)O)c2)c1O	hgDAF-12 ag 17 | hgDAF12 conf inactive | LXR ag 2 inactive
CC(C)c1ccc(NC(=O)C(c2ccccc2)N(Cc2ccco2)C(=O)CC2NC(=O)NC2=O)cc1 (stereo not drawn)	none
Cc1c(/C=N\NC(=O)c2cccc(F)c2)cnn1C	hgDAF-12 ag 15 | hgDAF12 conf inactive | LXR ag 2 inactive
Cc1csc(NC(=S)NC(=O)c2ccccc2)n1	hgDAF-12 ag 16 | hgDAF12 conf 16 | LXR ag 2 inactive
COc1cccc(C(=O)Nc2nc(C)cs2)c1	hgDAF-12 ag 15 | hgDAF12 conf 14 | LXR ag 2 inactive
CCC(C)NC(=O)c1ccc2c(Cl)c3c(nc2c1)CCC3 (stereo not drawn)	DAX1 inh-1 5.7, hgDAF-12 ag 18 | hgDAF12 conf inactive | LXR ag 2 inactive
CCCN(Cc1nnc(-c2ccccc2Cl)o1)C(=O)COc1ccc(Cl)cc1	none
Cc1ccc(N2C(=O)N(CC(=O)Nc3cccc([N+](=O)[O-])c3C)C(=O)C2C)cc1 (stereo not drawn)	none
C#CCC(NC(=O)c1ccc(C(F)(F)F)cc1)C(=O)NCCC (stereo not drawn)	none
Cc1cc(CNC(=S)Nc2ccc(Br)cc2Cl)nn1C	none
O=C(Nc1ccc2c(c1)OCCO2)c1ccc2nccnc2c1	hgDAF-12 ag 14.7, DAX1 inh-2 4.3 | hgDAF12 conf 15.2 | LXR ag 2 inactive
O=C(N/N=C\c1c(O)ccc2ccccc12)c1ccc(O)cc1	none
COc1ccccc1NC(=O)Nc1ccc(C(=O)N2CCCCC2)cc1	hgDAF-12 ag 13.6 | hgDAF12 conf 10.8 | LXR ag 2 inactive
Cc1ccc(S(=O)(=O)N(Cc2ccccc2Cl)C(=O)N2CCN(C)CC2)cc1	none
CC(C)(C)c1ccc(-c2noc(-c3ccno3)n2)cc1	ssDAF-12 act 0.9, DAX1 inh-1 8.3, hgDAF-12 ag 13.3 | hgDAF12 conf 14.8 | LXR ag 2 inactive
CN(C)CCCNC(=S)N(CCCO)Cc1cc2cc3c(cc2[nH]c1=O)OCO3	hgDAF-12 ag 15.7 | hgDAF12 conf inactive | LXR ag 2 inactive
CCCNC(=O)c1oc2ccc3c(c2c1C)C(=O)CC(C)(C)O3	hgDAF-12 ag 16 | hgDAF12 conf 13 | LXR ag 2 inactive
Cc1cc(OCC(=O)Nc2c(C(C)C)cccc2C(C)C)no1	hgDAF-12 ag 20.4 (no result: AHR act) | hgDAF12 conf inactive | LXR ag 2 inactive
CCCN1C(C)C(C(=O)OCC)=CN(Cc2cccc(I)c2)S1(=O)=O (stereo not drawn)	none (no result: ssDAF-12 act, AHR act, hgDAF-12 ag, hcDAF12 agonist, DAX1 inh-2)
COc1cc2c(cc1OC)C(c1ccccc1Cl)N(C)CC2 (stereo not drawn)	none
O=C(CSc1nnc(-c2ccccc2O)o1)N1CCCCC1	none
CC(OC(=O)Cn1[nH]c(=O)c2ccccc2c1=O)C(=O)Nc1ccc(F)cc1Cl (stereo not drawn)	none
O=C(c1ccc(F)cc1Cl)N(Cc1ccccn1)CC1CCCO1 (stereo not drawn)	hgDAF-12 ag 31.3 (no result: AHR act, DAX1 inh-1) | hgDAF12 conf inactive | LXR ag 2 inactive
COc1ccc(/C=N/Nc2ccc([N+](=O)[O-])cc2)cc1O	DAX1 inh-1 7.8, hgDAF-12 ag 17 | hgDAF12 conf 17 | LXR ag 2 inactive
CSc1ccc(/C=N/NC(=O)c2ccccc2Cl)cc1	hgDAF-12 ag 18 | hgDAF12 conf 13 | LXR ag 2 inactive
C[C@@]12CCC3[C@@](CCC4[C@@]3(C)CCC[C@@]4(C)C(=O)Nc3ccc(Cl)cc3)(CC1=O)C2 (stereo partly drawn)	none
N=c1ccn2c(n1)O[C@H]1[C@@H](CO)[C@H](O)O[C@H]12	none
Cc1cc(C(=O)Nc2cnc3ccccc3c2)ccc1[N+](=O)[O-]	hgDAF-12 ag 14.9 | hgDAF12 conf 16.9 | LXR ag 2 inactive
COc1ccc(O)c(C(=O)c2cnn(C(=O)c3cccc(N(C)C)c3)c2)c1	none
COc1ccc(CCNCc2cc3ccc(C)cc3[nH]c2=O)cc1OC	none
Cc1ccc(OC(=O)c2ccc3nc(C)sc3c2)cc1	hgDAF-12 ag 15 (no result: DAX1 inh-1) | hgDAF12 conf 17 | LXR ag 2 inactive
O=C(/C=C/c1ccccc1)Nc1cc(S(=O)(=O)N2CCOCC2)ccc1N1CCCC1	none
CN1CCN(c2ccc(NC(=O)c3ccc4c(c3)OCCO4)cc2)CC1	hgDAF-12 ag 16.8, hcDAF12 agonist 6.1 | hgDAF12 conf 11.1 | LXR ag 2 inactive
COc1ccccc1NC(=O)CNC(=O)c1ccccc1	none
O=C(Nc1ccncc1)Nc1ccc(F)c(Cl)c1	none
